IL-1B inflam inh: inhibitors of inflammasome signaling (IL-1 beta secretion); activity change, % at 57.5 µM; 4.7% of 360,000 active; THP-1 LPS/ATP IL-1B secretion, AlphaLISA, 16 h; hits give low values; AID 743279; in the data active means activity change below about -50%; inconclusive means mostly about -30% to -49%
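THP-1 cells pretreated 1 hr with compounds (up to 57.5 uM final), then stimulated with LPS (250 ng/mL final) plus ATP (1.25 mM final); secreted IL-1B measured by AlphaLISA after 16 hr, decreased signal indicating inhibition.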
HepG2 tox: counter-screen for TGF-b inhibitors: cytotoxicity in HepG2 cells; 0.76% of 410,000 active; Potency, µM (highest dose often 46.1 µM), most hits filed as cytotoxic; HepG2 CAGA-GFP viability, ATP luminescence, 18 h
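CellTiter-Glo luminescence gave cytotoxicity after 18 hours at 37 degrees C. The cells were HepG2 CAGA-GFP in 1% FBS DMEM, stimulated with 500 pg/mL TGF-beta after compound addition. %Activity was normalised to no-cell wells (complete cell-killing) and DMSO (no toxicity), and curves were fitted and classified.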
TDP1 block: TDP1 (human) enzyme inhibition. Potency, µM (top dose mostly 130 µM), actives largely listed as inhibitors. 0.28% of 350,000 active. recombinant TDP1, AlphaScreen DNA substrate cleavage. AID 485290; further: nearly all actives have a fitted effect of over 40% in size
Target sequence (Q9NUW8 whole entry, looked up): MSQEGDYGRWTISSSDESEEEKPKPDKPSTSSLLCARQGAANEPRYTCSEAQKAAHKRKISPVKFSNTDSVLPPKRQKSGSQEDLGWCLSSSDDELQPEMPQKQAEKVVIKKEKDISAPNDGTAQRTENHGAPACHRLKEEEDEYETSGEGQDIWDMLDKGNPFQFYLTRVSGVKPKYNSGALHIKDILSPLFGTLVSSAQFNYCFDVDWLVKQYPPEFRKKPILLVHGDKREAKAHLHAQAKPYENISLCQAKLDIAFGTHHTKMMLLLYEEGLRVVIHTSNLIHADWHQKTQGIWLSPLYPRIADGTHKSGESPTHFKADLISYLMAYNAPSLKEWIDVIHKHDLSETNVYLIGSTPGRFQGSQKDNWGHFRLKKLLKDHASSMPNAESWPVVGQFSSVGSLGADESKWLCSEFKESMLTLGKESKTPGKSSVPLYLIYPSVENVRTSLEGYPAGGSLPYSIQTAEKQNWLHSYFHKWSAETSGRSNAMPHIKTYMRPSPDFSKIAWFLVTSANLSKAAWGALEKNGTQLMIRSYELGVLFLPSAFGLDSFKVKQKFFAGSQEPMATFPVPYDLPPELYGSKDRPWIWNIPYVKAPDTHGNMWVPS
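AlphaScreen read-out: signal falls as enzyme removes the 3' tyrosine-FITC from a 5'-biotinylated DNA oligo (15 nM, 5 min, RT). Enzyme was E. coli-made recombinant Tdp1 at 1 nM, exposed to compound for 15 min beforehand; beads 10 ug/ml, 10 min.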
TDP1 cell noCPT: qHTS for Inhibitors of human tyrosyl-DNA phosphodiesterase 1 (TDP1): qHTS in cells in absence of CPT | Potency, µM (top dose mostly 46.2 µM), hits mostly inhibitors | DT40 Tdp1-/- hTDP1 cells, no CPT, ATP luminescence, 48 h | 15% of 420,000 active; further: nearly all actives have a fitted effect of over 55% in size
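Stably hTDP1-transfected Tdp1-null chicken DT40 cells were treated with library compounds minus camptothecin and grown for at least 48 hr at 37 °C, after which cellular ATP was quantified by luminescence.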
TGFb SMAD3 inh: TGF-b pathway inhibition; HepG2 CAGA-GFP TGF-b/SMAD3 reporter, GFP fluorescence, 18 h; TGF-beta stimulated, 500 pg/mL final; Potency, µM (highest dose often 46.1 µM), usual class: inhibitors; 1.2% of 410,000 active; further: nearly all actives have a fitted effect of over 65% in size
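Per well, imaged GFP fluorescence of HEPG2 CAGA-GFP cells gives the signal; cells get compound, then TGF-beta (500 pg/mL final), 18 h at 37 degrees C; %Activity versus -TGF-beta and +DMSO controls.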
TDP1 cell CPT: growth inhibition of DT40 Tdp1-/-;hTDP1 cells with camptothecin (screen for TDP1 inhibitors) | Potency, µM (titrated, usually from 46.2 µM), hits mostly inhibitors | 12% of 420,000 active | chicken DT40 Tdp1-/-;hTDP1 cells + 20 nM CPT, ATP luminescence, 48 h; further: nearly all actives have a fitted effect of over 55% in size
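Chicken DT40 Tdp1-/- cells complemented with human TDP1, 400 cells/well, exposed to compounds plus 20 nM camptothecin for at least 48 h at 37 C; viability read as ATP content by CellTiter-Glo luminescence.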
Hits are given with their value; 0 = inactive; ? = inconclusive; - = not tested or not shown; ! = not active in a repeat; [ ] = another dose, or the depositor's remark. Sampled rows, rich in hits. Any-hit rate of the full collection: about 18%. Unless noted, the call rests on the fitted dose curve; in most records, active means well fitted curve in the direction sought with a large enough effect; inconclusive means small, poorly fitted or top-dose-only effect, or another doubt; inactive means no such curve, though single readings can be large; an effect the other way counts as inactive or inconclusive.

SMILES | IL-1B inflam inh | HepG2 tox | TDP1 block | TDP1 cell noCPT | TGFb SMAD3 inh | TDP1 cell CPT
CCCCCN(C(=O)CCC(=O)OCC(=O)c1cccc(OC)c1)c1c(N)n(CCCC)c(=O)[nH]c1=O | 0 | 0 | 0 | 0 | 0 | 0
COc1cc2sc3ccc(-c4ccc(N(C)C)nc4)cc3c(=O)c2cc1OC | 0 | 0 | - | 5.8µM | ? | 5.8µM
CC(Nc1ccc(N2CCOCC2)cc1)C(=O)N1c2ccccc2CC1C (centres undefined) | 0 | 0 | 0 | ? | 0 | 0
CCOC(=O)Cn1c(=NC(=O)c2cc(-c3cccs3)nc3ccccc23)sc2cc(S(N)(=O)=O)ccc21 | 0 | 0 | 0 | 16µM | 0 | 23µM
COc1ccc2cc(CO)n(C)c2c1 | 0 | 0 | 0 | ? | 0 | 8.2µM
O=C(Nc1cccnc1Cl)c1ccc(=O)oc1 | 0 | 0 | - | 0 | 0 | 0
CCOC(=O)c1c(C)[n+](-c2ccc(C)cc2)c(CC)c2cc(OC)c(OC)cc12 | 0 | 0 | - | 2.59µM | 0 | 2.06µM
COc1cc(C(=O)Nc2ccc(NC(=O)C3CCCCC3)nc2)cc(OC)c1OC | 0 | 0 | 0 | 18.4µM | 0 | ?
Cn1c(=O)oc2cc(S(=O)(=O)NC(Cc3ccccc3)C(=O)Nc3ccc(F)cc3)ccc21 (centres undefined) | - | 0 | 0 | 0 | 0 | 0
CC1CCN(C(=O)c2ccc3ccccc3c2)CC1 | 0 | 0 | 0 | 0 | 0 | 0
COc1ccccc1CNC(=O)C1CCN(c2nn3c(=O)cc(C)nc3s2)CC1 | - | 0 | 0 | 0 | 0 | 0
Cc1nn(-c2ccccc2)c2[nH]c(=O)c(CNCc3ccc4c(c3)OCO4)cc12 | 0 | 0 | 0 | 15µM | 0 | 18µM
COc1cc(NC(=S)NC2CC2)c(OC)cc1Cl | 0 | 0 | 0 | ? | 0 | ?
Cc1cc(Oc2nc3ccccn3c(=O)c2/C=C(\C#N)C(=O)NC2CCS(=O)(=O)C2)ccc1Cl (centres undefined) | 0 | 0 | 0 | 16µM | 0 | 0
COc1cc2ccc(=O)oc2c(O)c1O | 0 | 0 | 0 | ? | 0 | 21µM!
COc1ccccc1N1CCN(c2ncnc3c2oc2ccccc23)CC1 | 0 | 0 | 0 | 5.2µM | 0 | 3.7µM
CN(C)CCCNC(=O)c1ccc(=O)[nH]n1 | 0 | 0 | 0 | 0 | 0 | 0
COC(=O)c1sccc1NC(=O)Nc1cccc(C)c1C | 0 | 0 | 0 | 0 | 0 | 0
C=CCn1c(O)c2ccc(C(=O)N=NC(=O)c3ccc(F)cc3)cc2c1O | 0 | 0 | 0 | 0 | 0 | 0
CSc1nc2[nH]c(=O)n(O)c(=O)c2n1Cc1ccccc1 | 0 | 0 | - | 18µM | 0 | ?
COCCN(CCOC)Cc1cc(=O)oc2ccc3ccccc3c12 | 0 | 0 | - | 18.4µM | 0 | ?
Cc1cc(NC(=O)c2cc(-c3ccncc3)nc3ccccc23)ccc1Br | -50 | 0 | 0 | ? | ? | 23µM
O=C(Nc1ccc(Cc2ccncc2)cc1)c1cccs1 | -75.3 | 0 | 0 | 0 | 0 | ?
Cc1cc(C(=O)Nc2ccccc2C(=O)O)ccc1NC(=O)COc1cccc(C)c1C | 0 | 0 | 0 | 0 | 0 | 0
O=[N+]([O-])c1cc(C(F)(F)F)cc([N+](=O)[O-])c1NCCN1CCNCC1 | 0 | 0 | - | 21µM | 0 | 21µM
SMILES | IL-1B inflam inh | HepG2 tox | TDP1 block | TDP1 cell noCPT | TGFb SMAD3 inh | TDP1 cell CPT
COc1cc(Br)cc(CN2CCN(C=O)CC2)c1O | 0 | 0 | 0 | ? | 0 | 25.9µM
CCN1CCCC1CNC(=O)c1cc(S(=O)(=O)N(C)C)ccc1Cl (centres undefined) | 0 | 0 | 0 | 0 | 0 | 0
O=C1Cc2cc(S(=O)(=O)N3CCCCC3)cc3c2N1CCC3 | - | 0 | 0 | 0 | 0 | 0
CCCS(=O)(=O)Nc1cccc(-c2ccc3nnc(C)n3n2)c1 | 0 | 0 | 0 | ? | 0 | ?
CCc1cc(=O)oc2cc(C)c3c(-c4ccc(F)cc4)coc3c12 | - | 0 | - | 0 | 0 | 0
CCO[C@H]1OC(C(=O)NCc2nc3ccccc3[nH]2)=C[C@@H](C2CCCCC2)[C@@H]1CCCO | ? | 0 | 0 | 15µM | ? | 13µM
CC1CCc2c(sc(NC(=O)COC(=O)c3ccc(NC(=O)CC#N)cc3)c2C#N)C1 (centres undefined) | 0 | 0 | 0[0.505 µM] | 0 | 0 | 0
CC1(CCc2ccc3c(c2)OCO3)NC(=O)c2ccccc2N1 (centres undefined) | 0 | 0 | 0 | ? | 0 | 23.1µM
Cc1cccc(OCCNc2nc3c(c(=O)n(C)c(=O)n3C)n2C)c1 | 0 | 0 | 0 | 16µM | 0 | 16µM
CCc1c(C)nc2ncnn2c1N1CCCC(C(=O)NCc2ccc3c(c2)OCO3)C1 (centres undefined) | 0 | 0 | 0 | 21µM | ? | ?
Cc1ccc(CN(Cc2ccco2)C(=O)COc2ccccc2C)cc1 | - | 0 | 0 | 16µM | ? | 21µM
C=Cc1ccc(Cn2nc(-c3ccc(C)c(S(=O)(=O)N(CC)CC)c3)ccc2=O)cc1 | - | 0 | 0 | ? | ? | 16µM
Cc1ccc(C(=O)Nc2ncc(Cc3ccccc3)s2)o1 | 0 | 0 | 0 | 0 | 0 | 0
CCc1cnc(Nc2nc(C(N)c3ccccc3Cl)cs2)nc1 (centres undefined) | 0 | 0 | - | ? | 0 | ?
Cn1sc(=O)n(Cc2ccccc2)c1=O | - | - | 0 | - | - | -
Cc1ccc(N2CC(NC(=O)N3CCN(C(=O)c4ccco4)CC3)CC2=O)cc1 (centres undefined) | 0 | 0 | - | 0 | 0 | 0

Assay outcomes (PubChem BioAssay)
